{"source": "paper PMC9911399", "about": "“Two distinct binding modes provide the RNA-binding protein RbFox with extraordinary sequence specificity”", "binders": {"B1": {"name": "GGUACGA (DNA:RNA)", "RNA": "GGGAGACCGGAAUUCAGAUUGUCCGGUACGAUUAAAUCCCGUCGUAGCCACCA", "DNA 1": "CAATCTGAATTCCGGTCTCCC", "DNA 2": "TGGTGGCTACGACGGGATT"}, "B2": {"name": "ACUUUAC (DNA:RNA)", "RNA": "B1 RNA with G25A, G26C, A28U, C29U, G30A, A31C", "DNA 1": "CAATCTGAATTCCGGTCTCCC", "DNA 2": "TGGTGGCTACGACGGGATT"}, "B3": {"name": "GACGUGU (DNA:RNA)", "RNA": "B1 RNA with G26A, U27C, A28G, C29U, A31U", "DNA 1": "CAATCTGAATTCCGGTCTCCC", "DNA 2": "TGGTGGCTACGACGGGATT"}, "B4": {"name": "AGUGAAA (DNA:RNA)", "RNA": "B1 RNA with G25A, A28G, C29A, G30A", "DNA 1": "CAATCTGAATTCCGGTCTCCC", "DNA 2": "TGGTGGCTACGACGGGATT"}, "B5": {"name": "AGUUGGG (DNA:RNA)", "RNA": "B1 RNA with G25A, A28U, C29G, A31G", "DNA 1": "CAATCTGAATTCCGGTCTCCC", "DNA 2": "TGGTGGCTACGACGGGATT"}, "B6": {"name": "ACUUACC (DNA:RNA)", "RNA": "B1 RNA with G25A, G26C, A28U, C29A, G30C, A31C", "DNA 1": "CAATCTGAATTCCGGTCTCCC", "DNA 2": "TGGTGGCTACGACGGGATT"}, "B7": {"name": "GACUUUG (DNA:RNA)", "RNA": "B1 RNA with G26A, U27C, A28U, C29U, G30U, A31G", "DNA 1": "CAATCTGAATTCCGGTCTCCC", "DNA 2": "TGGTGGCTACGACGGGATT"}, "B8": {"name": "UGUUGUC (DNA:RNA)", "RNA": "B1 RNA with G25U, A28U, C29G, G30U, A31C", "DNA 1": "CAATCTGAATTCCGGTCTCCC", "DNA 2": "TGGTGGCTACGACGGGATT"}, "B9": {"name": "UGGUCGC (DNA:RNA)", "RNA": "B1 RNA with G25U, U27G, A28U, A31C", "DNA 1": "CAATCTGAATTCCGGTCTCCC", "DNA 2": "TGGTGGCTACGACGGGATT"}, "B10": {"name": "UGUCUGG (DNA:RNA)", "RNA": "B1 RNA with G25U, A28C, C29U, A31G", "DNA 1": "CAATCTGAATTCCGGTCTCCC", "DNA 2": "TGGTGGCTACGACGGGATT"}, "B11": {"name": "UCCUGUC (DNA:RNA)", "RNA": "GGGAGACCGGAAUUCAGAUUGUCCUCCUGUCUUAAAUCCCGUCGUAGCCACCA", "DNA 1": "CAATCTGAATTCCGGTCTCCC", "DNA 2": "TGGTGGCTACGACGGGATT"}, "B12": {"name": "UGUCUUG (DNA:RNA)", "RNA": "B1 RNA with G25U, A28C, C29U, G30U, A31G", "DNA 1": "CAATCTGAATTCCGGTCTCCC", "DNA 2": "TGGTGGCTACGACGGGATT"}, "B13": {"name": "UGUCGUC (DNA:RNA)", "RNA": "B11 RNA with C26G, C27U, U28C", "DNA 1": "CAATCTGAATTCCGGTCTCCC", "DNA 2": "TGGTGGCTACGACGGGATT"}, "B14": {"name": "UGGUCUG (DNA:RNA)", "RNA": "B11 RNA with C26G, C27G, G29C, C31G", "DNA 1": "CAATCTGAATTCCGGTCTCCC", "DNA 2": "TGGTGGCTACGACGGGATT"}, "B15": {"name": "UGUCUUC (DNA:RNA)", "RNA": "B11 RNA with C26G, C27U, U28C, G29U", "DNA 1": "CAATCTGAATTCCGGTCTCCC", "DNA 2": "TGGTGGCTACGACGGGATT"}, "B16": {"name": "UGCUGUC (DNA:RNA)", "RNA": "B11 RNA with C26G", "DNA 1": "CAATCTGAATTCCGGTCTCCC", "DNA 2": "TGGTGGCTACGACGGGATT"}, "B17": {"name": "CCGAUCU (DNA:RNA)", "RNA": "B1 RNA with G25C, G26C, U27G, C29U, G30C, A31U", "DNA 1": "CAATCTGAATTCCGGTCTCCC", "DNA 2": "TGGTGGCTACGACGGGATT"}, "B18": {"name": "CACUUGA (DNA:RNA)", "RNA": "B1 RNA with G25C, G26A, U27C, A28U, C29U", "DNA 1": "CAATCTGAATTCCGGTCTCCC", "DNA 2": "TGGTGGCTACGACGGGATT"}, "B19": {"name": "CACUUAG (DNA:RNA)", "RNA": "B11 RNA with U25C, C26A, G29U, U30A, C31G", "DNA 1": "CAATCTGAATTCCGGTCTCCC", "DNA 2": "TGGTGGCTACGACGGGATT"}, "B20": {"name": "GAAAGCU (DNA:RNA)", "RNA": "B1 RNA with G26A, U27A, C29G, G30C, A31U", "DNA 1": "CAATCTGAATTCCGGTCTCCC", "DNA 2": "TGGTGGCTACGACGGGATT"}}, "note": "Changes are numbered by the printed parent chain; changes in the protein carry UniProt numbers. In all, about 16,000 sequences were measured (“ka relative to ugcaugu”: median about 0.096, highest 2% from about 0.35 on). The entries come from a sample that favours the highest values as a whole."}
{"biological_target": "T1, RBFOX1 RRM RbFoxmut (Fox-RRM*) (Homo sapiens, UniProt Q9NWB1 109-208, R118D;E147R;N151S;E152T)", "T1 sequence": "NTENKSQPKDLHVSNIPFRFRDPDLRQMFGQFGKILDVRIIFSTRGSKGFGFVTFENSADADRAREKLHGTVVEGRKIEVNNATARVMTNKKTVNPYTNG", "assay": "EMSA; HiTS-Eq, 1 nM pool, 10 min; buffer printed only for the single-RNA assays: 10 mM Tris pH 7.5, 150 mM NaCl, 3.4 mM EDTA, 0.001% NP-40, 30 C", "settings": "tags: His6 N-terminal (pET28a); label: 5' 32P", "how_it_was_run": "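Purified RbFox RRM (wild type or mutant) was equilibrated for 10 min in 50 µL with 1 nM of a 5′-radiolabelled pool of RNA with 7 randomized nucleotides, its flanks annealed to DNA oligonucleotides, across increasing protein concentrations. Free RNA was separated by 8% native PAGE, excised, reverse-transcribed, PCR-barcoded and sequenced on an Illumina HiSeq 2500. Relative association constants came from read-count changes of each variant against the control reaction, normalised to the cognate motif.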"}
{"binder": "B1", "binding signal": "0.165 KA relative to UGCAUGU"}
{"binder": "B2", "binding signal": "0.114 KA relative to UGCAUGU"}
{"binder": "B3", "binding signal": "0.15 KA relative to UGCAUGU"}
{"binder": "B4", "binding signal": "0.095 KA relative to UGCAUGU"}
{"binder": "B5", "binding signal": "0.0708 KA relative to UGCAUGU"}
{"binder": "B6", "binding signal": "0.0997 KA relative to UGCAUGU"}
{"binder": "B7", "binding signal": "0.0901 KA relative to UGCAUGU"}
{"binder": "B8", "binding signal": "0.468 KA relative to UGCAUGU"}
{"binder": "B9", "binding signal": "0.114 KA relative to UGCAUGU"}
{"binder": "B10", "binding signal": "0.196 KA relative to UGCAUGU"}
{"binder": "B11", "binding signal": "0.164 KA relative to UGCAUGU"}
{"binder": "B12", "binding signal": "0.674 KA relative to UGCAUGU"}
{"binder": "B13", "binding signal": "0.119 KA relative to UGCAUGU"}
{"binder": "B14", "binding signal": "0.374 KA relative to UGCAUGU"}
{"binder": "B15", "binding signal": "0.201 KA relative to UGCAUGU"}
{"binder": "B16", "binding signal": "0.331 KA relative to UGCAUGU"}
{"binder": "B17", "binding signal": "0.0341 KA relative to UGCAUGU"}
{"binder": "B18", "binding signal": "0.114 KA relative to UGCAUGU"}
{"binder": "B19", "binding signal": "0.16 KA relative to UGCAUGU"}
{"binder": "B20", "binding signal": "0.0545 KA relative to UGCAUGU"}
